Bioassay records deposited in PubChem by several laboratories.
CYP2C19 inh: inhibitors of human CYP2C19. AID 778. CYP2C19 Supersomes, luciferin-H EGE luminescence, 30 min. inhibition, % at 5 µM. 21% of 96,000 active;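 active means CYP2C19 inhibition above a set limit at 5 µM in the primary screen, cut at about 50% in these data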;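 further: plate controls were negative control wells for no effect and 2.5 mM tranylcypromine positive control for full effect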
Target sequence (P33261 whole entry, looked up): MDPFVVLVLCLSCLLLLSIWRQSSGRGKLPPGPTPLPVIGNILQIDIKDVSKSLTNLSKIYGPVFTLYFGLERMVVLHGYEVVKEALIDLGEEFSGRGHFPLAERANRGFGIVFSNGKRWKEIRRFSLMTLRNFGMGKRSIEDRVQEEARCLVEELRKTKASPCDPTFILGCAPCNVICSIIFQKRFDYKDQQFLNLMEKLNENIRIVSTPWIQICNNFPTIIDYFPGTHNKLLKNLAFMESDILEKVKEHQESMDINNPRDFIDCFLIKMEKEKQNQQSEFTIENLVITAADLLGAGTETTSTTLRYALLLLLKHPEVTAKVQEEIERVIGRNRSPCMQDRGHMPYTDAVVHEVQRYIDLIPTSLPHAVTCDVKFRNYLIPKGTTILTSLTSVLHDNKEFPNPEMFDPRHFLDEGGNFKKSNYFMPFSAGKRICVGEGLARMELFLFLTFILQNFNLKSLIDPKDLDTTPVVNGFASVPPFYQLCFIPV
CYP2C9 inh: inhibitors of human CYP2C9. AID 777. CYP2C9 Supersomes, luciferin-H conversion, luminescence. 20% of 96,000 active. inhibition, % at 5 µM. P11712;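 active means blocking of liver enzyme CYP2C9 beyond about 50% at 5 µM, limit read from the data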
CYP2C19 act: cytochrome P450 2C19 (human) activation; recombinant CYP2C19, luciferin-H EGE luminescence; active compounds read high; 0 = fully inhibited enzyme, 1 = untreated enzyme; activation factor at 5 µM; 96,000 tested, under 10 active; AID 1025;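 active means activation factor of at least 2 at 5 µM in the primary screen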;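 further: 0 = wells with 2.5 mM tranylcypromine and 1 = vehicle-only wells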
cytoskel mod: modifiers of cytoskeleton assembly; HUVEC TNFa F-actin phalloidin imaging, high content; inhibition, % at 2 µM; 0.18% of 91,000 active; AID 836;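 active means inhibition above the batch mean plus 3 SD and confirmed as a hit by visual image inspection, cut at about 30% in these data, passing the limit was not always enough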
CYP2C9 act: CYP2C9 (human) activation | P11712 | AID 1024 | recombinant CYP2C9, luciferin-H conversion, luminescence; active compounds read high; factor 1 = untreated enzyme, 0 = blocked | 1.4% of 96,000 active | activation factor at 5 µM;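 active means activation factor of 2 or more for CYP2C9 at a 5 µM dose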;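 further: 0 = sulfaphenazole-blocked wells and 1 = vehicle-only wells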
E-sel TNF inh: blocks E-selectin expression induced by TNF alpha; inhibition, % at 2 µM; AID 1246; 0.71% of 120,000 active; HUVEC TNFa-induced E-selectin immunofluorescence, high content;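 active means inhibition above the batch mean plus 3 SD, and confirmed as a hit on visual image review, cut at about 43% in these data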;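 further: 0% = TNF-stimulated DMSO wells and 100% = unstimulated control wells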
* hit, by the source's call. Compounds with a hit are over-represented: about 22% of the library has one in this group of screens.

What do the screens show for `N#CC1=C(S)N=C(N)C(c2nc(-c3ccccc3)cs2)C12CCCC2` (stereo not drawn)?
CYP2C19 inh: 86*; CYP2C9 inh: 98*; CYP2C19 act: 0.1; cytoskel mod: 20; CYP2C9 act: 0; E-sel TNF inh: -11

How did O=C1N(CN2C(=O)C3(OCCO3)c3ccccc32)c2ccccc2C12OCCO2 do in these assays?
CYP2C19 inh: 5; CYP2C9 inh: 7; CYP2C19 act: 1; cytoskel mod: -11; CYP2C9 act: 0.9

How did CN(CC(=O)NC1CCCc2ccccc21)S(=O)(=O)c1cccs1 (stereo not drawn) do in these assays?
E-sel TNF inh: -9

Results for O=C(NCCc1ccccc1)c1ccccc1F ?
E-sel TNF inh: -9

How did COc1cc(NC(=O)CSc2nc3ccccc3cc2Cc2ccccc2)cc(OC)c1 do in these assays?
CYP2C19 inh: 83*; CYP2C9 inh: 64*; CYP2C19 act: 0.2; cytoskel mod: -10; CYP2C9 act: 0.4; E-sel TNF inh: -42

Results for COc1ccc(-n2c(SCC(=O)Nc3nccs3)nnc2-c2ccccc2)cc1 ?
CYP2C19 inh: 45; CYP2C9 inh: 43; CYP2C19 act: 0.5; cytoskel mod: 6; CYP2C9 act: 0.6; E-sel TNF inh: 32

How did CCOC(=O)c1c(-c2ccccc2)oc2ccc(OC)cc12 do in these assays?
CYP2C19 inh: 52*; CYP2C9 inh: 65*; CYP2C19 act: 0.5; cytoskel mod: -3; CYP2C9 act: 0.3; E-sel TNF inh: 11

Results for COc1ccc(C2C(C(C)=O)=C(C)Nc3ncnn32)cc1OC (stereo not drawn) ?
CYP2C19 inh: -10; CYP2C9 inh: 2; CYP2C19 act: 1.1; cytoskel mod: 3; CYP2C9 act: 1; E-sel TNF inh: -30

Results for Cc1cc(C2N=C(N)Nc3nc4ccccc4n32)c(C)n1-c1ccccc1Cl (stereo not drawn) ?
CYP2C19 inh: 69*; CYP2C9 inh: 80*; CYP2C19 act: 0.3; CYP2C9 act: 0.2; E-sel TNF inh: -24

How did c1ccc(Cn2c(CNc3nc4ccccc4n3CCN3CCCCC3)nc3ccccc32)cc1 do in these assays?
cytoskel mod: -3; E-sel TNF inh: 3

How did O=C(CSc1nccn1-c1ccc(F)cc1)NCc1ccc2c(c1)OCO2 do in these assays?
CYP2C19 inh: 92*; CYP2C9 inh: 80*; CYP2C19 act: 0.1; cytoskel mod: 34; CYP2C9 act: 0.2

How did O/N=C(/CN(O)/C=C1/C=CC=N1)c1cccs1 do in these assays?
CYP2C19 inh: 10; CYP2C9 inh: 4; CYP2C19 act: 0.9; cytoskel mod: -10; CYP2C9 act: 1; E-sel TNF inh: 4

How did CS(=O)(=O)N(CC(=O)N/N=C/c1ccc(OCC(=O)N2CCOCC2)cc1)c1ccccc1Cl do in these assays?
E-sel TNF inh: 7

Results for O=C(COC(=O)COc1ccccc1[N+](=O)[O-])Nc1ccc(S(=O)(=O)N2CCCCC2)cc1 ?
CYP2C19 inh: -15; CYP2C9 inh: -2; CYP2C19 act: 1.1; cytoskel mod: 1; CYP2C9 act: 1; E-sel TNF inh: 12

How did Cc1ccc(-c2nc(C3CCCN(S(=O)(=O)c4ccc(C(C)(C)C)cc4)C3)no2)cc1 (stereo not drawn) do in these assays?
CYP2C19 inh: 5; CYP2C9 inh: -33; CYP2C19 act: 0.9; cytoskel mod: 8; CYP2C9 act: 1.3

How did CC(=O)c1c(C)[nH]c(C(=O)N2CCc3ccccc32)c1C do in these assays?
CYP2C19 inh: 69*; CYP2C9 inh: 69*; CYP2C19 act: 0.3; cytoskel mod: -8; CYP2C9 act: 0.3

How did FC(F)(F)c1cccc(Cn2nnnc2-c2cccc(C(F)(F)F)c2)c1 do in these assays?
CYP2C19 inh: 92*; CYP2C9 inh: 54*; CYP2C19 act: 0.1; cytoskel mod: 17; CYP2C9 act: 0.5; E-sel TNF inh: -11

How did COc1cccc(C(=O)Nc2ccc(-c3nnc(-c4ccco4)o3)cc2)c1 do in these assays?
CYP2C19 inh: 65*; CYP2C9 inh: 43; CYP2C19 act: 0.3; cytoskel mod: -2; CYP2C9 act: 0.6; E-sel TNF inh: -5

How did CCC1SC2=NC(C)=C(C(=O)OC)C(c3ccc(C)cc3)N2C1=O (stereo not drawn) do in these assays?
CYP2C19 inh: 99*; CYP2C9 inh: 80*; CYP2C19 act: 0; cytoskel mod: -8; CYP2C9 act: 0.2; E-sel TNF inh: 4
